# Pf growth 48h: inhibits P. falciparum growth in the first generation, 48 h | P. falciparum luciferase growth in erythrocytes, 48 h | Potency, µM (titrated, usually from 28.7 µM), for the others: at the highest dose activity change, negative = inhibition, actives largely listed as inhibitors | actives 5.9% (n = 310,000) | AID 504832; note: potency is the fitted concentration of half-maximal effect; % is set by controls: 0 for no effect and ±100 for the full control effect
#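 Read-out is firefly luciferase luminescence from an integrated reporter in P. falciparum, so falling signal marks reduced parasite growth. Infected erythrocytes were at 2% hematocrit and 0.1% parasitemia (final) in Albumax-supplemented RPMI 1640.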
# Pf growth 96h: inhibits malaria parasite growth, 96 h; P. falciparum luciferase reporter growth, 96 h; Potency, µM (titrated, usually from 28.7 µM), without a hit: at the highest dose activity change, negative = inhibition, actives largely listed as inhibitors; actives 6.9% (n = 320,000); AID 504834; note: potency is the fitted concentration of half-maximal effect; % is set by controls: 0 for no effect and ±100 for the full control effect
#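 Parasite growth measured via integrated firefly luciferase reporter in P. falciparum. Infected erythrocytes at 2% hematocrit, 0.05% parasitemia final were treated 96 hours at 37 C under 5% CO2, and luminescence was read.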
# Cycloheximide cs: affects cycloheximide protein synthesis inhibition readout, counter-screen | cell reporter, cycloheximide protein synthesis inhibition counterscreen | max response, % | actives 12% (n = 300,000) | AID 2314; in the data active = max response mostly above about 13%, no sharp cut-off; inactive = mostly below about 14%; note: read at 38.3 µM for the half of the compounds with a filed dose; 0% is about no effect
# Shiga toxin inh: Shiga toxin inhibition; Vero cells, Shiga toxin protein synthesis inhibition reporter; inhibition, % at 38.7 µM; actives 9.2% (n = 290,000); in the data active = inhibition mostly above about 28%, no sharp cut-off; inactive = mostly below about 43%; note: 0% is about no effect
# * hit, by the source's call; ? = inconclusive; . = not tested or not shown. This is a sample that favours compounds with a hit; in the whole collection about 21% have one here. Unless noted, calls come from the whole dose curve; as a rule, active = well fitted inhibition curve with a large enough effect; inconclusive = small, poorly fitted or top-dose-only effect, or another doubt; inactive = no such curve, though single readings can be large or run the other way.
SMILES,Pf growth 48h,Pf growth 96h,Cycloheximide cs,Shiga toxin inh
Cc1ccc(-c2nc(C3CCN(S(C)(=O)=O)CC3)no2)cc1,133.5%,12.6%,28.4*,38.2
COc1ccc(-n2c(=O)[nH]cc(C(=O)Nc3ccc4c(c3)OCCO4)c2=O)cc1OC,9.8%,7.1%,-3.6,14.6
COc1cccc(C(=O)COC(=O)CCCC(=O)NC2CCCCC2)c1,25.3%,0.0%,-0.5,-7.0
CN1CCN(c2ccccc2NC(=O)c2ccc(-c3ccc(Cl)c(Cl)c3)o2)CC1,1.0%,6.6%,11.8,-13.2
O=C(CCc1nc2ccccc2c(=O)[nH]1)N1CCCc2ccccc21,-36.4%,?,.,.
CN(Cc1ccc(Cl)cc1)C(=O)CNC(=O)C12CC3CC(CC(C3)C1)C2,9.28µM*,10.4µM*,.,.
C=CCNC(=S)Nc1c(C(=O)OC)[nH]c2cc(OC)ccc12,-2.7%,28.1%,18.9*,29.9
Cc1ccc(S(=O)(=O)NCC(c2cccnc2)N2CCc3ccccc32)cc1 (stereo not given),?,62.1%,-3.7,0.8
O=C(CN1C(=O)/C(=C/c2cccc(Br)c2)SC1=S)NCCCN1CCOCC1,19.8%,60.6%,8.3,16.0
CNC(=O)c1ccc(-c2nc(-c3ccccc3)cs2)cc1,49.6%,91.0%,32.5*,43.1*
CCc1nc(SCC(=O)Nc2ccc(N(C)C)cc2)c2ccccc2n1,-14.8%,-12.0%,1.7,-21.3
Cc1ccc(C(=O)c2cc3ccccc3o2)cc1C,.,159.5%,39.0*,59.1*
Cc1ccc(S(=O)(=O)N(C)C)cc1NC(=O)c1cncc(Br)c1,13.1µM*,13.1µM*,-4.7,-12.6
N=c1scc(-c2ccccc2)n1/N=C/c1ccco1,0.0%,?,45.8*,71.9*
CCCCCCCCc1nnc(NC(=O)c2ccco2)s1,-9.2%,.,3.3,18.3
O=c1cc(CN2CCCc3ccccc32)nc2sccn12,-18.1%,11.2%,23.9*,58.6
Cc1nnc(NC(=O)CCC(=O)NCc2ccco2)s1,23.1%,31.5%,-3.8,-2.6
Nc1cc(N)nc(SCC(=O)Nc2ccccc2)n1,9.6%,?,-3.0,11.8
N#CCCN(NC1=NS(=O)(=O)c2ccccc21)C(=O)c1ccccc1Br,15.4%,3.29µM*,-2.6,-2.0
CC(C)CC(=O)Nc1ccc(-c2nnn(CC(=O)NCc3ccco3)n2)cc1,31.7%,152.1%,29.2*,85.8*
Cn1c(Cc2cccs2)nnc1SCC(=O)Nc1ccc(F)cc1F,-29.7%,7.9%,.,.
COCC1CCN(C(=O)C2CCC(=O)N(Cc3cccc(F)c3)C2)CC1 (stereo not given),-19.6%,11.9%,1.4,-17.4
COc1cc([N+](=O)[O-])ccc1NC(=S)NCc1ccccn1,17.5%,19.3%,-2.2,-4.5
O=C(c1ccco1)N1CCN(S(=O)(=O)c2cccc(C(F)(F)F)c2)CC1,.,6.9%,4.5,27.4
O=C(NC(=S)Nc1ccc2oc(=O)ccc2c1)c1ccccc1F,33.2%,35.4%,24.6*,-13.7
SMILES,Pf growth 48h,Pf growth 96h,Cycloheximide cs,Shiga toxin inh
CCC(=O)NCc1csc(-c2cccs2)n1,38.3%,74.5%,24.2*,27.7
Cc1cc(C(=O)N2CCN(C(c3ccccc3)c3ccccc3)CC2)on1,.,4.2%,-6.5,-2.5
NNC(=O)c1cc(C23CC4CC(CC(C4)C2)C3)[nH]n1,-6.5%,?,7.2,-0.8
Clc1ccccc1Cn1nnc2c(NCC3CC3)ncnc21,?,?,16.6,22.4
CC1Sc2ccc(S(=O)(=O)N3CCC(C(=O)Nc4ccc(Cl)cc4)CC3)cc2NC1=O (stereo not given),?,13.1µM*,-10.8,-3.3
CC(=O)c1c(O)cc(O)c(C(C)=O)c1O,10.4µM*,-10.8%,-5.4,-4.7
CCNC(=S)N(CCc1c(C)[nH]c2ccc(F)cc12)Cc1cccnc1,.,16.1%,-1.4,1.4
Cc1cc(NC(=O)C2CCN(C(=O)c3ccco3)CC2)ccc1Br,3.4%,-5.2%,.,.
O=C(Cn1nc(Cl)nc1Cl)c1ccc(F)cc1,11.7µM*,?,8.9,-6.8
CC(C)CNS(=O)(=O)c1ccc(C(=O)Nc2ccc3c(c2)OCCO3)cc1,?,?,54.1*,96.7*
O=C(Nc1cccc2ccccc12)NC1CCCCC1O (stereo not given),12.4%,61.5%,.,.
Cc1cccc(C(C)C)c1NC(=O)C(C)OC(=O)Cn1cnc2c1c(=O)n(C)c(=O)n2C (stereo not given),47.0%,23.0%,.,.
CN(CC(=O)Nc1ccccc1Sc1ccccc1)C1CCCCC1,?,-98.4%,6.1,-0.2
Cc1ccc(NC(=O)NNC(=O)c2cc3ccccc3cc2O)cc1,24.8%,0.0%,-0.9,-3.5
CCC(C)NC(=O)C(=O)NCC1CCCN1CC (stereo not given),14.7%,0.0%,-3.9,12.4
NCC[C@H](NC(=O)[C@@H](N)CCCN=C(N)N[N+](=O)[O-])C(N)=O,.,.,10.9,-2.5
C=C1CCN([C@H](C(=O)NCc2ccccc2)C(C)C)S(=O)(=O)c2ccccc21,?,11.7µM*,-2.9,-3.8
Cc1ccn(CC(=O)N2CCCC(N3CCN(c4ccc(F)cc4)CC3)C2)n1 (stereo not given),?,-0.5%,-1.7,-5.8
O=C(CCl)Nc1ccccc1C(=O)Nc1ccc2c(c1)OCO2,119.1%,-35.4%,57.5*,41.5*
CSc1nnc(NC(=O)c2nc(S(=O)(=O)Cc3ccccc3F)ncc2Cl)s1,14.1%,?,50.9*,35.7*
COCCCNC(=O)c1ccc2c3c(onc13)-c1ccccc1C2=O,-87.9%,-24.0%,35.1*,69.4*
COc1ccc(C)cc1NC(=O)Nn1cnnc1,2.0%,.,-6.4,-3.2
O=C(NC1CCN(S(=O)(=O)c2ccc(F)cc2)CC1)c1cccc(F)c1,6.4%,?,0.7,-1.4
CC(C)(C)n1nnnc1C(c1cccs1)N(Cc1ccccc1)Cc1cccnc1 (stereo not given),?,-20.6%,-1.4,0.8
CCN(CC)c1ccc(/C=N/NC(=O)Cc2cccs2)cc1,-0.8%,?,33.3*,31.0
SMILES,Pf growth 48h,Pf growth 96h,Cycloheximide cs,Shiga toxin inh
COc1ccc(C2CC(c3ccccc3)=NN2c2ccc(/C=N/NC(=O)c3ccncc3)cc2)cc1 (stereo not given),?,?,13.9*,28.0*
CCCCn1c(NC(=S)Nc2ccccc2)nc2ccccc21,5.22µM*,?,12.1,-15.1
COc1ccc(-c2cc(C)no2)cc1S(=O)(=O)N1CCOc2ccc(C)cc21,?,1.5%,2.2,11.3
O=C(N/N=C/c1ccc([N+](=O)[O-])o1)c1cc(-c2cccc(Br)c2)nc2ccccc12,?,0.828µM*,-2.4,-3.5
CCOC(=O)N1CCN(C(=O)C2CC(=O)N(c3ccc(OC)cc3)C2c2ccc(OC)cc2)CC1 (stereo not given),9.28µM*,?,-2.2,7.3
CN1CCN(c2cc(-c3cc(O)c4ncccc4c3)ccn2)CC1,11.7µM*,?,.,.
CCOC(=O)c1cc(S(=O)(=O)N(C)Cc2ccccc2)cn1C,10.6%,?,0.9,-0.8
COc1cc(OC)c(OC)cc1/C=C/c1cc(C(=O)O)c2ccccc2n1,-19.6%,6.3%,10.7,-7.6
O=C(N/N=C/C=C\c1cccc([N+](=O)[O-])c1)c1ccccn1,32.6%,?,6.5,-7.5
O=C(/C=C/c1ccco1)Nc1ccccc1C(=O)O,43.0%,?,36.2,98.7
Cc1c(S(=O)(=O)N2CCN(c3ccc(F)cc3)CC2)c(=O)n(C)c(=O)n1C,-4.3%,1.3%,2.2,-35.7
CCN1CCN(Cc2ccc(NC(=O)Nc3ccccc3OC)cc2)CC1,44.8%,-11.0%,35.0*,10.4*
CCOC(=O)C1=C(COC(=O)c2ccccc2[N+](=O)[O-])NC(=O)NC1C (stereo not given),-15.8%,18.9%,.,.
O=C(CSCc1ccc(Cl)cc1)Nc1ccc2c(c1)OCO2,-17.7%,11.7µM*,-0.8,28.0

# Screens as filed in PubChem.
